Results as given in PubChem BioAssay (NCI).
This is part of a sample that, as a whole, favours compounds with a hit. Of some 79,000 tested, about 15% had one in any assay. Cut-off read from the data, not from the text of the source: active = growth inhibition above about 70%; inactive = the rest.

Experiments:
[1] = NCI Yeast Anticancer Drug Screen. Data for the rad50 strain (AID 155);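 note: 0% = growth of vehicle-only cultures of the same strain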; conditions: S. cerevisiae rad50 strain growth inhibition; at 50.0 µM; active compounds read high
Summary of the method: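 Readout: growth inhibition relative to vehicle-treated cultures. Compound exposure was carried out in a genetically defined yeast strain deficient in DNA damage repair.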

[2] = NCI Yeast Anticancer Drug Screen. Data for the mec2-1 strain (AID 157); conditions: S. cerevisiae mec2-1 strain, at 50.0 µM, active compounds read high
Summary of the method: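 Cells of the genetically defined mec2-1 yeast strain are incubated with test compound. Inhibition of growth is calculated against vehicle-treated controls.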

[3] = NCI Yeast Anticancer Drug Screen. Data for the sgs1 mgt1 strain (AID 161);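 note: 0% = growth of cultures given vehicle only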; conditions: S. cerevisiae sgs1 mgt1 strain, at 50.0 µM, active compounds read high
Summary of the method: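 Genetically altered yeast, compound exposure, growth inhibition relative to vehicle.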

[4] = NCI Yeast Anticancer Drug Screen. Data for the cln2 rad14 strain (AID 165);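 note: 0% = growth equal to vehicle treated cultures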; conditions: S. cerevisiae cln2 rad14 strain, at 50.0 µM, active compounds read high
Summary of the method: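 The screen exposed genetically defined yeast (cln2 rad14) to test compounds and scored growth inhibition relative to vehicle-treated controls.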

[5] = NCI Yeast Anticancer Drug Screen. Data for the bub3 strain (AID 167); conditions: S. cerevisiae bub3 mutant strain, at 50.0 µM, active compounds read high
Summary of the method: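 Readout: yeast growth inhibition, expressed relative to vehicle-only wells. The test organism is a mutant strain from a panel with lesions in DNA repair or checkpoint genes.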

[6] = NCI Yeast Anticancer Drug Screen. Data for the mlh1 rad18 strain (AID 175); conditions: S. cerevisiae mlh1 rad18 strain growth inhibition; at 50.0 µM; active compounds read high
Summary of the method: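 Compound-treated yeast growth, normalised to vehicle controls. Strain bears defined DNA repair mutations.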

Measured: growth inhibition

CC(CCC(=O)O)C1CCC2C3CCC4CC(OC=O)CCC4(C)C3CC(=O)C12C (stereo not given)
inactive: [1] -5.9% | [2] -3.25% | [3] -12.8% | [4] 0.15% | [5] -1.6% | [6] -13.9%

c1ccc(-c2nnn(-n3nnc(-c4ccccc4)n3)n2)cc1
inactive: [1] -13% | [2] 12.3% | [3] 10.9% | [4] -5.55% | [5] 1.3% | [6] 25.5%

CCCCCCC(/C=C/c1ccc(Cl)c(Cl)c1)=N\Nc1ccccc1
inactive: [1] 3.55% | [2] -15.9% | [3] 14.8% | [4] -19.7% | [5] -4.3% | [6] -12.3%

C[S+]1C=C(c2ccccc2)SC=C1c1ccccc1 (stereo not given)
inactive: [1] 35.2% | [2] 32.9% | [3] 59.6% | [4] 8.3% | [5] 47% | [6] 55%

O=C1c2cc3c(cc2C(=O)c2[nH]c(=O)ccc21)CCCC3
inactive: [1] 11.5% | [2] 25.9% | [3] 16% | [4] 0.85% | [5] 33.4% | [6] 35.6%

Cc1nc2ccc(C(F)(F)F)cc2nc1Nc1ccc(Cl)c(Cl)c1
inactive: [1] 20.2% | [2] 27.4% | [3] 47.6% | [4] 15.2% | [5] 6.95% | [6] 34%

O=C(O)c1ccc(/C=N/NC(=O)C(O)(c2ccccc2)c2ccccc2)cc1
inactive: [1] 8.3% | [2] -21.9% | [3] -18.9% | [4] 11.7% | [5] -10.4% | [6] -9.65%

CC1CCN(C(=O)c2cc(Nc3ccnc4cc(Cl)ccc34)ccc2O)CC1
inactive: [1] -2.05% | [2] -3.4% | [3] -6.65% | [4] -4.35% | [5] -3.9% | [6] 7.6%

Cc1ccc(O)c(C(=O)CCCC(=O)c2cc(C)ccc2O)c1
inactive: [1] -4.6% | [2] 7.9% | [3] 7.7% | [4] 12.5% | [5] -8.3% | [6] 4.35%

COC1=C(OCc2ccccc2)C(=O)OC1C(O)CO (stereo not given)
inactive: [1] -3.1% | [2] 11.4% | [3] 0.5% | [4] -1.3% | [5] -7.55% | [6] -12%

CCN(CC)C1=Nc2ccccc2N(c2ccccc2)C(SC)=C1
inactive: [1] -1.4% | [2] -6.9% | [3] 6.15% | [4] -6.45% | [5] 2.25% | [6] 14.5%

C=CC1ON(C)CCc2cc(OC)c(OC)cc21 (stereo not given)
inactive: [1] -4.9% | [2] -1% | [3] -53.5% | [4] 15.1% | [5] -1.8% | [6] -9.9%

O=C(OCCCCCCCCOC(=O)c1cccc([N+](=O)[O-])c1)c1cccc([N+](=O)[O-])c1
inactive: [1] 20.9% | [2] 11.8% | [3] 11.8% | [4] 8.15% | [5] -5.55% | [6] 4.85%

CC(=O)CC(=O)N1C(C)CCCC1C (stereo not given)
inactive: [1] -12.3% | [2] -36.7% | [3] -7.55% | [4] -0.4% | [5] -18.1% | [6] -18.7%

CCN(CC)c1ccc(/C=N\NC(=S)N/N=C/c2ccc(N(CC)CC)cc2)cc1
inactive: [1] -2.3% | [2] 0.85% | [3] 7.9% | [4] 33% | [5] -0.95% | [6] -1.1%

COC1C2CCC1C(N=O)C2Br (stereo not given)
inactive: [1] -23.2% | [2] 3.75% | [3] -3.1% | [4] -44.9% | [5] 0.65% | [6] -14.7%

CC(C)N(C(=O)C12C3C4C5(C(=O)O)C(C1C35I)C42C(=O)O)C(C)C (stereo not given)
inactive: [1] -5.25% | [2] 11.1% | [3] -13.3% | [4] 13.7% | [5] -10.4% | [6] -4.1%

COc1cccc(N2CCN(CC(O)COc3ccc(N)cc3)CC2)c1 (stereo not given)
inactive: [1] 36.1% | [2] 25.1% | [3] 31.9% | [4] 30.6% | [5] 25.1% | [6] 44%

CC(C)(C)OC(=O)CNC(=O)C(CSC(c1ccccc1)c1ccccc1)NC(=O)CNC(=O)C(CCCCNC(=O)OCc1ccccc1)NC(=O)CNC(=O)C(CSC(c1ccccc1)(c1ccccc1)c1ccccc1)NC(=O)OCc1ccccc1 (stereo not given)
inactive: [1] 34.8% | [2] 14.7% | [3] 8.5% | [4] 3.8% | [5] 19.3% | [6] -4.2%

Cc1cccc(O)c1O
inactive: [1] 25.2% | [2] 0.15% | [3] 23.1% | [4] -0.2% | [5] 16.8% | [6] 20.4%

COC(=O)C1CC(OC(C)=O)C2OC(C)(C)OC2C1OC(C)=O (stereo not given)
inactive: [1] 7.5% | [2] 1.55% | [3] -3.15% | [4] 0.55% | [5] 8.55% | [6] -3%

CCC(c1ccco1)C(C#N)C(=O)OC(C)(C)C (stereo not given)
inactive: [1] -11.8% | [2] -21.9% | [3] -1.05% | [4] -5.8% | [5] -16.3% | [6] -27.7%

COc1ccc(C23CCCC(=O)C2C2C(=O)CCCC23c2ccc(OC)cc2)cc1 (stereo not given)
inactive: [1] 47.4% | [2] -0.85% | [3] 4.4% | [4] 10.6% | [5] 5.25% | [6] 13.1%

Cc1oc2cc(O)ccc2c(=O)c1-c1ccccc1Br
inactive: [1] 9.85% | [2] 24.9% | [3] 17.4% | [4] -24.6% | [5] 15.9% | [6] 27.4%

C=CC(C)(C)c1c(OC(C)=O)cc2oc3c(OC(C)=O)c(OC(C)=O)cc(CC=C(C)C)c3c(=O)c2c1O
inactive: [1] 34% | [2] 12.3% | [3] 11.2% | [4] 7.35% | [5] -5.85% | [6] -0.55%

C[N+](C)(C)CC(=O)N/N=C/c1oc(-c2cccc([N+](=O)[O-])c2)c(-c2cccc([N+](=O)[O-])c2)c1[N+](=O)[O-]
inactive: [1] 19.4% | [2] 11.7% | [3] 11.8% | [4] 16.3% | [5] -19% | [6] 3.35%

O=C1CCC(=O)N1Cc1ccc(Cl)cc1
inactive: [1] -4.7% | [2] 5.5% | [3] -1.1% | [4] -13.6% | [5] -3.8% | [6] -4.1%

O=C(O)CCCCCNC(=O)c1ccccc1
inactive: [1] 18.3% | [2] 14.8% | [3] 16.2% | [4] 6.4% | [5] -8.2% | [6] 22.2%

CN(C)c1ccc(C2c3c(oc4ccccc4c3=O)Oc3oc4ccccc4c(=O)c32)cc1
inactive: [1] 3.8% | [2] -0.15% | [3] -9.85% | [4] 5.4% | [5] 0.35% | [6] -17.5%

NC(=O)c1nnn2c1nc(N)c1cc(Cl)ccc12
inactive: [1] -28.4% | [2] -26.6% | [3] -9.55% | [4] -18.4% | [5] -27.6% | [6] -22.6%

CCC(=O)N1NC(=O)C(CC)(CC)C1=O
inactive: [1] -1.95% | [2] -26.2% | [3] 11.1% | [4] 10.7% | [5] -2.3% | [6] -35.6%

CC1(C)CN(Cc2ccccc2)C(C)(C)CN1
inactive: [1] -5.85% | [2] -6.65% | [3] -6.4% | [4] -54.6% | [5] -10.5% | [6] -4.65%

c1ccc(NCc2nc3ccccc3[nH]2)cc1
inactive: [1] -1.6% | [2] -7.55% | [3] -10.4% | [4] 24.3% | [5] 7.6% | [6] 1.15%

O=c1[nH]nc(-c2ccc(Cl)cc2)c2cc(Cl)c(Cl)cc12
inactive: [1] -6.45% | [2] -11.3% | [3] -10.7% | [4] -57.9% | [5] -5.2% | [6] -20.7%

CC(C)(C#N)OC(=O)Nc1c(Cl)cccc1Cl
inactive: [1] 2.4% | [2] -23.2% | [3] 5.15% | [4] 3.6% | [5] 11.2% | [6] 6.5%

Fc1ccc(C(c2ccc(F)cc2)C(F)(F)F)cc1
inactive: [1] 8.65% | [2] -20.3% | [3] 24.9% | [4] 10.8% | [5] 13.7% | [6] 13.4%

O=C(N/N=C/c1ccc(Cl)cc1Cl)c1cccc([N+](=O)[O-])c1
inactive: [1] 0.65% | [2] -8.7% | [3] 32.5% | [4] -6.95% | [5] 2.3% | [6] 24.4%

COC(=O)C1C(c2ccccc2)C1(C#N)C#N (stereo not given)
inactive: [1] -42.5% | [2] 2.55% | [3] -1% | [4] -25.6% | [5] -5.55% | [6] 3.3%

CC(C)NCCO
inactive: [1] 23.1% | [2] -3% | [3] -1.85% | [4] 21.2% | [5] 0.3% | [6] 12.3%

O=C(CCn1[nH]c(=O)c(Cl)c(Cl)c1=O)NO
inactive: [1] -21.3% | [2] -14.1% | [3] -9.75% | [4] 3.35% | [5] -19.1% | [6] -13.9%
